Test results taken from PubChem BioAssay.
Values without a mark were called inactive. Active and inactive are the calls of the source.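 How the source made its calls: active means thallium flux through the channel raised or lowered by more than 3 SD from vehicle-only wells, actives on both sides; inactive means the rest.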

What was measured:
Experiment in all cases: modulators of BK channel variants, profiling panel, selectivity assay, cell-based, U2OS BacMam, thallium flux, beta subunits (AID 1259406);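 further: initial slope of Thallos dye fluorescence rise after thallium is added; log ratio against the mean of 0.3% DMSO vehicle wells on the same plate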
F380Y/beta2Delta = conditions: at 30 µM
F380Y/beta4 = conditions: at 30 µM
[1] = molecular target: Calcium-activated potassium channel subunit alpha-1 (Homo sapiens) + Leucine-rich repeat-containing protein 26 (Homo sapiens) (UniProt Q12791+Q2I0M4); conditions: F380Y/Slo1WT/gamma1, at 30 µM
R275C = conditions: at 30 µM
R275C/beta1 = conditions: at 30 µM
R275C/beta2Delta = conditions: at 30 µM
R275C/beta4 = conditions: at 30 µM
R275C/Slo1WT/beta2 = conditions: at 30 µM

Sequence of Calcium-activated potassium channel subunit alpha-1 (Homo sapiens) + Leucine-rich repeat-containing protein 26 (Homo sapiens) (Q2I0M4 whole entry, looked up, one chain of several): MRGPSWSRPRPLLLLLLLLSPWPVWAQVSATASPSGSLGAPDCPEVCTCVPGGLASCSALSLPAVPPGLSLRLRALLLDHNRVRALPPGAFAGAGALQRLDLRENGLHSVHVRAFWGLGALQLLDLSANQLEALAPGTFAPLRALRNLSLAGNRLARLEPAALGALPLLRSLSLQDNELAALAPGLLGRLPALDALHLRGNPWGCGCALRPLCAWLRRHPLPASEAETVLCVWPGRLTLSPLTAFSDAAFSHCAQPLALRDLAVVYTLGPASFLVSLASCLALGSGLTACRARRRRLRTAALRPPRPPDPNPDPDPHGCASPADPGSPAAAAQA

| SMILES | log fold change Tl+ flux (F380Y/beta2Delta) | log fold change Tl+ flux (F380Y/beta4) | log fold change Tl+ flux [1] | log fold change Tl+ flux (R275C) | log fold change Tl+ flux (R275C/beta1) | log fold change Tl+ flux (R275C/beta2Delta) | log fold change Tl+ flux (R275C/beta4) | log fold change Tl+ flux (R275C/Slo1WT/beta2) |
| --- | --- | --- | --- | --- | --- | --- | --- | --- |
| Cc1c(O)cccc1C(=O)N[C@@H](CSc1ccccc1)[C@H](O)CN1C[C@H]2CCCC[C@H]2C[C@H]1C(=O)NC(C)(C)C | -0.0274 | 0.0671 | 0.0165 | -0.105 | 0.237 (active) | -0.0795 | -0.0349 | -0.0218 |
| Cc1[nH]c(=O)c(C#N)cc1-c1ccncc1 | -0.015 | -0.0201 | 0.0127 | -0.0168 | -0.000763 | 0.0393 | 0.0209 | 0.0443 |
| CC(=O)O[C@H]1C[C@@H]2CC[C@@H]3[C@H](CC[C@@]4(C)[C@H]3C[C@H]([N+]3(C)CCCCC3)[C@@H]4OC(C)=O)[C@@]2(C)C[C@@H]1N1CCCCC1 | 0.00769 | 0.00267 | -0.00222 | -0.114 (active) | 0.00114 | -0.0355 | 0.018 | 0.0408 |
| CN(C)CC[C@@H](c1ccc(Cl)cc1)c1ccccn1 | 0.0413 | 0.0471 | -0.00445 | -0.0353 | 0.0461 | 0.00905 | 0.0349 | 0.0166 |
| COC(=O)C1=C(C)NC(C)=C(C(=O)OCC(C)C)C1c1ccccc1[N+](=O)[O-] (stereo not given) | 0.514 (active) | 0.853 (active) | 0.622 (active) | 0.676 (active) | 0.741 (active) | 0.206 (active) | 1.13 (active) | 1.07 (active) |
| CCN1CCN(c2cc3c(cc2F)c(=O)c(C(=O)O)cn3C2CC2)CC1 | -0.0171 | 0.015 | 0.00572 | -0.0438 | 0.0122 | 0.0322 | 0.0288 | 0.165 (active) |
| CCc1oc2ccccc2c1C(=O)c1cc(Br)c(O)c(Br)c1 | 0.479 (active) | 0.628 (active) | 0.428 (active) | 0.0187 | 0.704 (active) | 0.431 (active) | 0.722 (active) | 0.347 (active) |
| O=C(O)/C=C/c1ccc(Cn2ccnc2)cc1 | -0.0133 | 0.00948 | -0.0199 | 0.0013 | 0.0161 | 0.00561 | -0.0096 | 0.0187 |
| COc1cc2c(cc1OC)C(=O)C(CC1CCN(Cc3ccccc3)CC1)C2 (stereo not given) | 0.0718 | 0.0262 | -0.0241 | -0.0742 | 0.0129 | -0.0194 | 0.00155 | 0.0243 |
| COc1cc2nc(N3CCN(C(=O)C4COc5ccccc5O4)CC3)nc(N)c2cc1OC (stereo not given) | -0.269 (active) | -0.235 (active) | -0.00742 | -0.0618 | 0.0698 | -0.0306 | -0.0729 | 0.00736 |
| Nc1nnc(-c2cccc(Cl)c2Cl)c(N)n1 | -0.0167 | -0.0171 | 0.000443 | 0.00303 | 0.00854 | 0.0465 | -0.0247 | -0.000749 |
| CCOC(=O)c1ncn2c1CN(C)C(=O)c1cc(F)ccc1-2 | -0.0461 | -0.0546 | -0.0345 | 0.00689 | 0.00279 | 0.0168 | 0.000313 | 0.022 |
| CCCOc1ccc(C(=O)OCCN(CC)CC)cc1N | 0.0489 | 0.0262 | 0.00339 | 0.0442 | -0.0232 | 0.0224 | 0.00943 | -0.0584 |
| COC1=C(OC)C(=O)C(CCCCCCCCCCO)=C(C)C1=O | -0.557 (active) | -0.388 (active) | -0.413 (active) | -0.199 (active) | -0.0599 | -0.151 (active) | -0.0932 (active) | -0.0534 |
| CN(C)CC/C=C1/c2ccccc2COc2ccc(CC(=O)O)cc21 | 0.053 | 0.0784 | 0.00396 | -0.0501 | 0.0368 | 0.00503 | 0.0335 | 0.0239 |
| CC(=O)OCC(=O)NCCCOc1cccc(CN2CCCCC2)c1 | 0.000408 | -0.0388 | -0.00356 | -0.0635 | 0.00812 | 0.0201 | -0.00407 | 0.00881 |
| CC(=O)Nc1ccc(CC(=O)O)cc1 | -0.0235 | -0.0309 | -0.0302 | -0.0367 | -0.0357 | -0.0277 | -0.0244 | -0.00738 |
| Oc1ccc(C2CNCCc3c2cc(O)c(O)c3Cl)cc1 (stereo not given) | 0.057 | 0.0586 | 0.0552 | -0.0214 | 0.0235 | 0.0656 | 0.0211 | 0.0233 |
| CC1(C)O[C@@H]2C[C@H]3[C@@H]4C[C@H](F)C5=CC(=O)C=C[C@]5(C)[C@@]4(F)[C@@H](O)C[C@]3(C)[C@]2(C(=O)CO)O1 | 0.13 (active) | 0.186 (active) | 0.0484 | 0.0785 | 0.14 (active) | 0.157 (active) | 0.0574 | 0.0265 |
| Cc1ncc([N+](=O)[O-])n1CC(O)CCl (stereo not given) | -0.0158 | -0.0171 | -0.013 | 0.00346 | -0.0317 | -0.0154 | -0.0435 | -0.016 |
| CC(=O)NS(=O)(=O)c1ccc(N)cc1 | 0.0558 | 0.0262 | -0.0364 | 0.0168 | -0.00538 | -0.00501 | -0.00232 | 0.00853 |
| O=C(c1ccc(F)cc1)C1CCN(CCn2c(=S)[nH]c3ccccc3c2=O)CC1 | -0.00369 | 0.0138 | -0.000443 | 0.0338 | -0.0174 | -0.00339 | -0.00101 | 0.0813 (active) |
| N#Cc1ccc(C(c2ccc(C#N)cc2)n2cncn2)cc1 | 0.0563 | 0.0185 | 0.0131 | -0.0506 | -0.0148 | -0.0137 | -0.0251 | 0.00776 |
| COc1ccccc1OCC(O)CN1CCN(CC(=O)Nc2c(C)cccc2C)CC1 (stereo not given) | 0.0304 | -0.01 | -0.0153 | -0.0477 | 0.0435 | 0.00123 | 0.0205 | 0.0142 |
| CC(Oc1c(Cl)cccc1Cl)C1=NCCN1 (stereo not given) | -0.00369 | 0.0154 | 0.00177 | -0.0395 | 0.0393 | 0.00761 | 0.0269 | 0.0415 |
| CC(C)(C)C(O)/C=C/c1ccc2c(c1)OCO2 (stereo not given) | -0.034 | 0.0193 | 0.00833 | -0.0106 | 0.0195 | -0.0731 | -0.0258 | -0.0107 |
| CCCN1CCCC[C@H]1C(=O)Nc1c(C)cccc1C | 0.0505 | 0.0334 | -0.0126 | 0.0086 | 0.0221 | 0.0105 | 0.0113 | 0.0315 |
| COc1cc(C(=O)NS(=O)(=O)c2ccccc2C)ccc1Cc1cn(C)c2ccc(NC(=O)OC3CCCC3)cc12 | 0.327 (active) | 0.428 (active) | 0.314 (active) | -0.0565 | 0.581 (active) | 0.38 (active) | 0.546 (active) | 0.0699 |
| CN(CCOc1ccc(NS(C)(=O)=O)cc1)CCc1ccc(NS(C)(=O)=O)cc1 | 0.0285 | 0.0111 | -0.0274 | -0.101 | 0.0214 | -0.0483 | -9.6e-05 | -0.00913 |
| C[C@H]1COc2c(C3(N)CC3)c(F)cc3c(=O)c(C(=O)O)cn1c23 | -0.0452 | -0.037 | 0.00396 | -0.0195 | -0.0326 | -0.0136 | -0.0013 | -0.0265 |
